Assay [1] can be described thus: qHTS assay to identify small molecule agonists of the androgen receptor (AR) signaling pathway in the presence of an antagonist - cell viability counter screen (AID 1259379). Note: nearly all actives have a fitted effect of over 25% in size. Note: potency is the fitted concentration of half-maximal effect. The method in brief: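 In MDA-kb2 cells (human breast carcinoma, MMTV-luciferase), compounds at 15 concentrations plus 3.0uM nilutamide; 16 hr, 37C, 0% CO2; CellTiter-Fluor fluorescence read for viability.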
A general note: Quantitative high-throughput screening tests each substance at several concentrations.

A short description of assay [2]: qHTS assay to identify small molecule agonists of the estrogen receptor beta (ER-beta) signaling pathway - cell viability counter screen (AID 1259380). Note: nearly all actives have a fitted effect of over 30% in size. Note: potency is the fitted concentration of half-maximal effect. The gist of the method:
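Viability of ER-beta-UAS-bla HEK293T cells was determined by CellTiter-Glo luminescence following 16 hr treatment with test compounds at 37C.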

Assay [3] in a line: qHTS assay to identify small molecule antagonists of the estrogen receptor beta (ER-beta) signaling pathway - cell viability counter screen (AID 1259382). Note: nearly all actives have a fitted effect of over 55% in size. Note: potency is the fitted concentration of half-maximal effect. The gist of the method:
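Tox21 10K library tested in qHTS format on ER-beta-bla HEK293T cells stimulated with 1nM E2; 16 hr treatment at 37C. Same-well CellTiter-Glo luminescence served as the cell viability measure.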

The target of assay [4] is Estrogen receptor (Homo sapiens) (UniProt P03372). Briefly: qHTS assay to identify small molecule agonists of the estrogen receptor alpha (ER-alpha) signaling pathway in the presence of an antagonist (AID 1259383; calls by dose curve; note: top concentration of the series differs between compounds; nearly all actives have a fitted effect of over 15% in size). The gist of the method: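 In VM7Luc4E2 cells, 4,000 per well, compounds at 15 concentrations were co-incubated 22hr at 37C with 10.0nM final ICI-182,780. Luminescence from the stably transfected 4×ERE-luciferase reporter was recorded 30min after ONE-Glo addition.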
Estrogen receptor (Homo sapiens), sequence (P03372 whole entry, looked up): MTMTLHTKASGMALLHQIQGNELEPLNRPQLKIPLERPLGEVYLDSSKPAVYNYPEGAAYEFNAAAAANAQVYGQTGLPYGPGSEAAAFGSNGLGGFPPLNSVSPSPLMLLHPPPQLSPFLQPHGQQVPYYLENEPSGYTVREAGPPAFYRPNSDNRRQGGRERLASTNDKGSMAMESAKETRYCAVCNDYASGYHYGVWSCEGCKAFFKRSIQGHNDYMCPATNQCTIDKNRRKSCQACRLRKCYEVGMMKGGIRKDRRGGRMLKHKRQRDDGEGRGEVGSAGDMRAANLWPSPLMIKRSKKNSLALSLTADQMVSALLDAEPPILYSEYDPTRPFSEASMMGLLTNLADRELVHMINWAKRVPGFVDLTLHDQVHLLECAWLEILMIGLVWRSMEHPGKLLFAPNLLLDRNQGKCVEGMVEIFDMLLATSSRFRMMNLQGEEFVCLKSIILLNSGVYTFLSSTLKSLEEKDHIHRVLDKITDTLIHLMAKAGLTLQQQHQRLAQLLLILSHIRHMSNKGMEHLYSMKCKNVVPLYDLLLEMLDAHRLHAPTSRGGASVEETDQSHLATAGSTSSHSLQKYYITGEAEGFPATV

The target in assay [5] is Thyrotropin receptor (Homo sapiens) (UniProt P16473). As to the kind of experiment: qHTS assay to identify small molecule antagonists of the thyroid stimulating hormone receptor (TSHR) signaling pathway (AID 1259385; calls by dose curve; note: nearly all actives have a fitted effect of over 20% in size; note: potency is the fitted concentration of half-maximal effect). The method in brief: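 Antagonist mode: compound-treated TSHR-expressing HEK293 cells were stimulated with 1.5 ng/mL TSH (final) in presence of Ro20-1724 for 30 min at RT. HTRF cAMP detection after 1 h; each compound tested at 15 concentrations, triplicate.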
Thyrotropin receptor (Homo sapiens), sequence (P16473 whole entry, looked up): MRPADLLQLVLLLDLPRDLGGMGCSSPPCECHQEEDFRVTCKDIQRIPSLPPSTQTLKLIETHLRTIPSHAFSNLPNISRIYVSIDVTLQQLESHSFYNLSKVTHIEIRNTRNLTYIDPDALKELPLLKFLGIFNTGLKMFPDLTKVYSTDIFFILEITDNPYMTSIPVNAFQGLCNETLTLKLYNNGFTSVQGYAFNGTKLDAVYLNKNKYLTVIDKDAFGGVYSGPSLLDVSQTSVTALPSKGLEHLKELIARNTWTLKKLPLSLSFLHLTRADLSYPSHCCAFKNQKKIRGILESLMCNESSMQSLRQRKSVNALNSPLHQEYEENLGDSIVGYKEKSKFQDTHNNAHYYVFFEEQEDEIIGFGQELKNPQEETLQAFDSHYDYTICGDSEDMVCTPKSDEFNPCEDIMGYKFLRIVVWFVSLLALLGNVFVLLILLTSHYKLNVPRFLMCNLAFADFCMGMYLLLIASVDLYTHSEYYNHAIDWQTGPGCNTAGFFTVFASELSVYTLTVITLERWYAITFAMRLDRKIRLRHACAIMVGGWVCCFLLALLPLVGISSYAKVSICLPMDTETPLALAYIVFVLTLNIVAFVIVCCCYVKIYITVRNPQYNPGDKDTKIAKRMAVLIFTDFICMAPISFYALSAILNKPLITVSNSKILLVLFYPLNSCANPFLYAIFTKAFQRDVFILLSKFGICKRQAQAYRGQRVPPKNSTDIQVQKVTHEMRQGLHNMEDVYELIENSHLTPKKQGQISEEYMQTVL

A short description of assay [6]: qHTS assay to identify small molecule agonists of the estrogen receptor alpha (ER-alpha) signaling pathway in the presence of an antagonist - cell viability counter screen (AID 1259386).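 Note: cells exposed to compounds for 22 h at 37 °C before the viability read; nearly all actives have a fitted effect of over 30% in size.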 Note: potency is the fitted concentration of half-maximal effect. The method in brief:
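Fluorescent CellTiter-Fluor viability signal from VM7Luc4E2 cells, with the reagent added during the final hour of a 22hr compound exposure at 37C in the presence of 10.0nM ICI-182,780.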

The target of assay [7] is Progesterone receptor (Homo sapiens) (UniProt P06401). Briefly: qHTS assay to identify small molecule agonists of the progesterone receptor (PR) signaling pathway (AID 1346784; calls by dose curve; note: nearly all actives have a fitted effect of over 30% in size). The method in brief: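 Agonist mode, quantitative HTS format in a HEK 293T line expressing a UAS-controlled beta-lactamase reporter; 16 hr compound exposure at 37C in 2% charcoal-stripped FBS, then LiveBLAzer B/G FRET fluorescence.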
Progesterone receptor (Homo sapiens), sequence (P06401 whole entry, looked up): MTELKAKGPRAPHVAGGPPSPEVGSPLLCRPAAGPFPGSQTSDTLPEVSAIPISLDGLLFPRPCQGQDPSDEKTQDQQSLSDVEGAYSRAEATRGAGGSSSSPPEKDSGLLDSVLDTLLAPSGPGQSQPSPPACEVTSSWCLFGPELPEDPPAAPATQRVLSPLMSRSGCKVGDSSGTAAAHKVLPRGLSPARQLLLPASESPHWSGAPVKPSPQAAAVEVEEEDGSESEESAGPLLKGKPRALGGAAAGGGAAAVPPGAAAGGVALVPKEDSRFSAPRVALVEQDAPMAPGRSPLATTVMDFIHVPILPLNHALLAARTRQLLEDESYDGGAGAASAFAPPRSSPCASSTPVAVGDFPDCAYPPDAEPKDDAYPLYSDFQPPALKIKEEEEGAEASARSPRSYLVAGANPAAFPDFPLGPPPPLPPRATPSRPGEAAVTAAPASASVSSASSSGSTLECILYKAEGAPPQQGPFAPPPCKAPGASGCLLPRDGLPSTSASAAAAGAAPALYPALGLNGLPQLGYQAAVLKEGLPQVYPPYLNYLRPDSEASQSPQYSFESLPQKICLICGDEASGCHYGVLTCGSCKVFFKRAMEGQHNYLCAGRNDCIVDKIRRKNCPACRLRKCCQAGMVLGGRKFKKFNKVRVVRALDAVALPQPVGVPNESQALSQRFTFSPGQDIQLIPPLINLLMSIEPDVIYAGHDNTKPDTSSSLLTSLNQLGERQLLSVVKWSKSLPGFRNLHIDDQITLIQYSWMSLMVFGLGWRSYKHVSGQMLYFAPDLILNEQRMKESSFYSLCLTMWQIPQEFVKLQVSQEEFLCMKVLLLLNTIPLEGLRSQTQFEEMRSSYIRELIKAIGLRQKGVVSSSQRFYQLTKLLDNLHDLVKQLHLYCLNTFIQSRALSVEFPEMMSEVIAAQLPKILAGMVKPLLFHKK

Assay [8] is described as follows: qHTS assay to identify small molecule antagonists of the progesterone receptor (PR) signaling pathway - cell viability counter screen (AID 1346798). Note: nearly all actives have a fitted effect of over 50% in size. Note: potency is the fitted concentration of half-maximal effect. The method in brief:
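Same-well multiplex: after 16 hr at 37C with compound and R5020 stimulation, HEK293T cells carrying a UAS-bla reporter received LiveBLAzer substrate (2 hr RT), then CellTiter-Glo (30 min RT) for luminescent viability.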

Assay [9] in a line: qHTS assay to identify small molecule agonists of the progesterone receptor (PR) signaling pathway - cell viability counter screen (AID 1346799; calls by dose curve; note: nearly all actives have a fitted effect of over 45% in size; note: potency is the fitted concentration of half-maximal effect). The method in brief:
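Counter screen for cytotoxicity: compound-treated PR-UAS-bla HEK293T cells (16 hr, 37C, 5% CO2) were assayed with CellTiter-Glo, luminescence measured after 30 min at room temperature.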

Assay [10] is described as follows: qHTS assay to identify small molecule agonists of the TGF-beta/Smad signaling pathway - cell viability counter screen (AID 1346829). Note: top concentration of the series differs between compounds; nearly all actives have a fitted effect of over 45% in size. The gist of the method: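 Same-well cytotoxicity: CellTiter-Glo added after the 2 hr room-temperature beta-lactamase substrate step, luminescence measured 30 min later; cells had 5 hr of compound at 37 C.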
A short description of assay [11]: Human pregnane X receptor (PXR) small molecule agonists, qHTS cell viability counter screen (AID 1346977). Note: nearly all actives have a fitted effect of over 50% in size. Note: potency is the fitted concentration of half-maximal effect. The gist of the method:
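Measures live-cell protease fluorescence (CellTiter-Fluor) in PXR-Luc HepG2 cells treated 24hr with compounds at 37C. Cells had 5hr to attach before pin transfer of DMSO solutions.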

Assay [12] can be described thus: qHTS assay to identify small molecule agonists or antagonists of the thyroid stimulating hormone receptor (TSHR) signaling pathway - wild type cell line counter screen (AID 1259384; calls by dose curve). The method in brief:
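Counter screen in untransfected Hek293: compounds (15-point titration, triplicate) plus phosphodiesterase inhibitor Ro20-1724 added after 18 h plating; 30 min RT. Intracellular cAMP via competitive d2/cryptate immunoassay, 1 h incubation.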

For assay [13], the target named is Progesterone receptor (Homo sapiens) (UniProt P06401). Briefly: qHTS assay to identify small molecule antagonists of the progesterone receptor (PR) signaling pathway (AID 1346795; active = well fitted inhibition curve with a large enough effect in the signal ratio in the repeat runs, not every such curve was filed as active; the % refers to the signal ratio). The gist of the method: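 HEK293T PR-UAS-bla reporter cells in charcoal-stripped serum (2%) received compound after a 6 hr settling period, followed by R5020 agonist at 1 nM final; 16 hr incubation preceded the FRET substrate step and fluorescence measurement.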

Assay [14] in a line: qHTS assay to identify small molecule antagonists of the TGF-beta/Smad signaling pathway - cell viability counter screen (AID 1346824). Note: nearly all actives have a fitted effect of over 50% in size. The method in brief:
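Cytotoxicity counter-screen run in the same wells as the beta-lactamase Smad reporter read: CellTiter-Glo luminescence after 30 min at room temperature. HEK 293T SBE-bla cells had 5 hr compound exposure at 37 C with TGF-beta1 (0.25 ng/mL stock).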

A short description of assay [15]: qHTS assay to identify small molecule agonists of the TGF-beta/Smad signaling pathway (AID 1346859; active = well fitted activation curve with a large enough effect in the signal ratio in the repeat runs, not every such curve was filed as active; the % refers to the signal ratio; note: series mostly up to about 77 µM). The method in brief:
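Smad-responsive beta-lactamase reporter cells (HEK 293T) received compounds from DMSO stocks after overnight attachment, were incubated 5 hr, then treated 2 hr with FRET substrate before dual-emission fluorescence measurement (405 nm excitation).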

Assay [16] deals with Thyrotropin-releasing hormone receptor (Homo sapiens) (UniProt P34981). As to the kind of experiment: qHTS assay to identify small molecule antagonists of the thyrotropin-releasing hormone receptor (TRHR) signaling pathway (AID 1346877; active = well fitted inhibition curve with a large enough effect in the repeat runs, not every such curve was filed as active; note: series mostly up to about 51 µM). The method in brief: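 In this cell-based calcium flux format, HEK293 cells expressing TRHR received test compound for 5 min before the agonist TRH (1 nM final). Dye loading lasted 2 h at 37 °C.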
Thyrotropin-releasing hormone receptor (Homo sapiens), sequence (P34981 whole entry, looked up): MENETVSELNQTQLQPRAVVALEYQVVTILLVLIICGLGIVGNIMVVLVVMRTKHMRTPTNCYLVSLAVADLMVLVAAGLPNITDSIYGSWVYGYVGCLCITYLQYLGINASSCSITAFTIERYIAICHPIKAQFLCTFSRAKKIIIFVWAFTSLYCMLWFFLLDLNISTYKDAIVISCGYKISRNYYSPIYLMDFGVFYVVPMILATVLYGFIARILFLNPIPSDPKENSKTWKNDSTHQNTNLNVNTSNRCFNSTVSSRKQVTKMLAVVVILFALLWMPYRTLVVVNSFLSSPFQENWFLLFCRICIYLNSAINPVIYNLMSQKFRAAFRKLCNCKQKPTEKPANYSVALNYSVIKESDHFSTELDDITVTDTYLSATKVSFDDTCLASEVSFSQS

For assay [17] the target is unchanged. Briefly: qHTS assay to identify small molecule agonists of the thyrotropin-releasing hormone receptor (TRHR) signaling pathway (AID 1346891; calls by dose curve; note: series mostly up to about 58 µM). The gist of the method: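 Agonist-mode calcium mobilisation screen: TRHR-transfected HEK293 cells cultured overnight (18 h), dye-loaded for 2 h at 37 °C, exposed to compounds, and monitored by fluorescence for 3 min.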

SMILES strings stand for the structures. “And” between values parts separate entries of the source, which are not always exact repeats. Equal entries are not always repeated. Results filed as inconclusive are left out. The source made the active and inactive calls. Unless noted, calls come from the whole dose curve; as a rule, active = well fitted curve in the direction sought with a large enough effect in the repeat runs; inconclusive = weak or mixed curves; inactive = no such curve, though single readings can be large; an effect the other way counts as inactive or inconclusive.

Regarding `O=C1OC2(c3ccccc31)c1cc(Br)c(O)c(Br)c1Oc1c2cc(Br)c(O)c1Br`, the Potency in assay [1] is 7.81 µM (active) and 22.3 µM (active) and 11.9 µM (active); in [5], 24.7 µM (active) and 21.1 µM (active); in assay [6], 11 µM (active) and 19.9 µM (active) and 10.6 µM (active); in [11] it was 4.93 µM (active) and 9.96 µM (active) and 13.3 µM (active). For the same compound, the Potency result in [2], in assay [3], in assay [4], in [7], in assay [8] and in assay [9] was “inactive” throughout. Further, in assay [10], the Potency result is “inactive”.
Consider `COc1ccc(OC(F)(F)F)cc1CN[C@H]1CCCN[C@H]1c1ccccc1`, for which the Potency in assay [1] was 48.6 µM (active); in [2], 34.4 µM (active); in assay [3] it was 30.6 µM (active); in assay [8] it was 30.6 µM (active); in assay [9], 24.3 µM (active); in assay [11], 54.5 µM (active). In addition, the Potency entry in assay [4], in assay [12], in assay [6], in [7] and in [10] was “inactive” each time.
As for `Cc1cc(C)nc(NS(=O)(=O)c2ccc(N)cc2)n1`, the Potency entry in assay [1], in assay [2], in [3], in assay [12], in assay [5] and in [6] was “inactive” each time. In addition, the Potency entry in assay [7], in assay [13], in [8], in [9], in assay [14] and in assay [10] was “inactive” throughout. The Potency entry in assay [16], in [17] and in assay [11] was “inactive” each time. Also, the call in [15] was inactive.
Take `CCCCC(CC)C(=O)O` (stereo not given): the Potency entry in assay [1], in assay [2], in assay [3], in assay [12], in [5] and in [6] was “inactive” in each case. Moreover, the Potency entry in assay [7], in assay [13], in assay [8], in [9], in assay [14] and in assay [10] was “inactive” each time. Besides, the Potency result in assay [11] is “inactive”. Further, in assay [15], the outcome was inactive.
On to `Cc1cc(=O)oc2cc(O)ccc12`, for which the Potency result in [1], in [2], in assay [3], in assay [4], in assay [12] and in [5] was “inactive” throughout. Moreover, the Potency result in assay [6], in assay [7], in assay [13], in assay [8], in [9] and in [10] was “inactive” each time. The Potency result in assay [16], in assay [17] and in [11] was “inactive” in each case.
Consider `O=c1[nH]cnc2c1ncn2[C@H]1CC[C@@H](CO)O1`, for which the Potency result in [1], in [2], in [3], in [4], in assay [12] and in assay [5] was “inactive” in each case. The Potency entry in assay [6], in assay [7], in [13], in assay [8], in [9] and in assay [14] was “inactive” throughout. The Potency entry in assay [10] and in assay [11] was “inactive” each time. In addition, the compound was called inactive in assay [15].
Turning to `O=C1NS(=O)(=O)c2ccccc21`, the Potency entry in [1], in [2], in assay [3], in assay [12], in assay [5] and in assay [6] was “inactive” throughout. For the same compound, the Potency entry in assay [7], in assay [13], in assay [8], in assay [9], in assay [14] and in [10] was “inactive” each time. The Potency result in [16], in assay [17] and in [11] was “inactive” in each case. Besides, the compound was classed as inactive in [15].
With `CN(N=O)C(=O)N[C@@H]1[C@@H](O)[C@H](O)[C@@H](CO)O[C@@H]1O`, the Potency result in assay [1], in assay [2], in assay [3], in assay [4], in assay [12] and in assay [5] was “inactive” throughout. The Potency result in [6], in assay [7], in assay [13], in [8], in [9] and in assay [14] was “inactive” each time. Besides, the Potency entry in [10], in assay [16], in assay [17] and in [11] was “inactive” each time. Also, the compound was classed as inactive in assay [15].

Values taken from PubChem BioAssay (Tox21).
